Read-out in assay [1]: NAD(P)H dehydrogenase [quinone] 1 (NQO1), NQO1 (gene 1728)
Put plainly: LTEA_HepaRG_NQO1: Life Technologies and Expression Analysis (LTEA) Assay for NAD(P)H dehydrogenase [quinone] 1 (NQO1) using HepaRG (AID 2283526). The conditions noted are these: mRNA level, 48 h; actives raise or lower the signal. A digest of the protocol:
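Human HepaRG hepatic cells received chemicals for 48 h in serum-free induction medium with 0.5% DMSO, up to 100 uM. Expression was assessed by TaqMan qRT-PCR against housekeeping controls and fitted bidirectionally against DMSO.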

Read-out in assay [2]: Nuclear factor erythroid 2-related factor 2 (Homo sapiens) (UniProt Q16236)
Put plainly: LTEA_HepaRG_NFE2L2: Life Technologies and Expression Analysis (LTEA) Assay for Nuclear factor erythroid 2-related factor 2 (NFE2L2) Transcription Factor using HepaRG (AID 2283527). The conditions noted are these: mRNA level, 48 h; actives raise or lower the signal. The essentials:
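Differentiated human HepaRG cells in serum-free induction medium were exposed for 48 h to eight concentrations (top 100 uM, half-log dilutions, 0.5% DMSO), in duplicate. NFE2L2 mRNA was quantified by TaqMan qRT-PCR, normalized to ACTB, GAPDH and POLR2A, with bidirectional fitting versus DMSO.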

Read-out in assay [3]: succinate dehydrogenase complex iron sulfur subunit B (SDHB), SDHB (gene 6390)
Put plainly: LTEA_HepaRG_SDHB: Life Technologies and Expression Analysis (LTEA) Assay for succinate dehydrogenase complex iron sulfur subunit B (SDHB) using HepaRG (AID 2283528). Particulars: mRNA level, 48 h; actives raise or lower the signal. A digest of the protocol: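 SDHB transcript level read by TaqMan qRT-PCR, housekeeping-normalised (ACTB, GAPDH, POLR2A), after 48 h chemical treatment of plated HepaRG cells; eight concentrations top 100 uM, half-log steps, 0.5% DMSO, duplicates; fitted both directions against DMSO.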

Read-out in assay [4]: Signal transducer and activator of transcription 3 (Homo sapiens) (UniProt P40763)
In words: LTEA_HepaRG_STAT3: Life Technologies and Expression Analysis (LTEA) Assay for Signal transducer and activator of transcription (STAT3) using HepaRG (AID 2283529). The conditions noted are these: mRNA level, 48 h; actives raise or lower the signal. The essentials: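 Differentiated human HepaRG cells in serum-free induction medium were exposed in duplicate for 48 h to eight half-log concentrations up to 100 uM in 0.5% DMSO. STAT3 mRNA was quantified by TaqMan qRT-PCR, normalized to ACTB, GAPDH and POLR2A, and fitted bidirectionally against DMSO.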

Read-out in assay [5]: solute carrier (SLCO1B1), SLCO1B1 (gene 10599)
Put plainly: LTEA_HepaRG_SLCO1B1: Life Technologies and Expression Analysis (LTEA) Assay for solute carrier (SLCO1B1) using HepaRG (AID 2283530). The conditions noted are these: mRNA level, 48 h; actives raise or lower the signal. A digest of the protocol:
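HepaRG, serum-free induction medium, 48 h dosing, 8-pt half-log from 100 uM, 0.5% DMSO vehicle, duplicates. Readout: SLCO1B1 mRNA, qRT-PCR, ACTB/GAPDH/POLR2A normalization; up or down fit vs DMSO.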

Read-out in assay [6]: sulfotransferase 2A1 (SULT2A1), SULT2A1 (gene 6822)
Put plainly: LTEA_HepaRG_SULT2A1: Life Technologies and Expression Analysis (LTEA) Assay for sulfotransferase 2A1 (SULT2A1) using HepaRG (AID 2283531). The conditions noted are these: mRNA level, 48 h; actives raise or lower the signal. The essentials:
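Transcript levels of SULT2A1, quantified by qRT-PCR and normalized to three housekeeping genes, serve as the readout. Human HepaRG cultures receive test chemicals for 48 h at up to 100 uM in half-log steps, with 0.5% DMSO vehicle.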

Read-out in assay [7]: Transforming Growth Factor (TGFA), TGFA (gene 7039)
Put plainly: LTEA_HepaRG_TGFA: Life Technologies and Expression Analysis (LTEA) Assay for Transforming Growth Factor (TGFA) using HepaRG (AID 2283532). The conditions noted are these: mRNA level, 48 h; actives raise or lower the signal. The essentials:
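Differentiated human HepaRG cells, plated 48 h then switched to serum-free induction medium, were exposed in duplicate for 48 h to 8-point half-log series from 100 uM in 0.5% DMSO. TGFA mRNA measured by qRT-PCR, normalized to ACTB/GAPDH/POLR2A, bidirectional fit versus DMSO.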

Read-out in assay [8]: Transforming Growth Factor (TGFB1), TGFB1 (gene 7040)
In words: LTEA_HepaRG_TGFB1: Life Technologies and Expression Analysis (LTEA) Assay for Transforming Growth Factor (TGFB1) Transporter using HepaRG (AID 2283533). The conditions noted are these: mRNA level, 48 h; actives raise or lower the signal. A digest of the protocol: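 HepaRG, 48 h post-plating, switched to serum-free induction medium; chemicals 100 uM top, half-log, 8 pts, 0.5% DMSO, dup; 48 h exposure; RNA → Fluidigm TaqMan qRT-PCR; norm ACTB/GAPDH/POLR2A; bidirectional fit vs DMSO.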

Read-out in assay [9]: TIMP1, TIMP1 (gene 7076)
In words: LTEA_HepaRG_TIMP1: Life Technologies and Expression Analysis (LTEA) Assay for TIMP1 using HepaRG (AID 2283534). Particulars: mRNA level, 48 h; actives raise or lower the signal. A digest of the protocol:
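Readout is TIMP1 mRNA level measured by qRT-PCR and normalized to three housekeeping genes. Human HepaRG cells were treated for 48 h in duplicate at eight concentrations up to 100 uM (0.5% DMSO); gain or loss fitted against DMSO.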

Read-out in assay [10]: Thyroid Hormone Responsive (THRSP), THRSP (gene 7069)
In words: LTEA_HepaRG_THRSP: Life Technologies and Expression Analysis (LTEA) Assay for Thyroid Hormone Responsive (THRSP) using HepaRG (AID 2283536). The conditions noted are these: mRNA level, 48 h; actives raise or lower the signal. A digest of the protocol: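 Differentiated human HepaRG cells were exposed in duplicate for 48 h in serum-free induction medium to eight concentrations (top 100 uM, half-log steps, 0.5% DMSO). Expression was quantified by TaqMan qRT-PCR, normalized to ACTB, GAPDH and POLR2A, with bidirectional fitting against DMSO.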

Read-out in assay [11]: UDP glucuronosyltransferase (UGT1A1), UGT1A1 (gene 54658)
In words: LTEA_HepaRG_UGT1A1: Life Technologies and Expression Analysis (LTEA) Assay for UDP glucuronosyltransferase (UGT1A1) using HepaRG (AID 2283538). The conditions noted are these: mRNA level, 48 h; actives raise or lower the signal. The essentials:
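Human liver HepaRG cultures receive test chemical for 48 h, up to 100 uM in 0.5% DMSO, with phenobarbital induction controls. UGT1A1 mRNA is measured by qRT-PCR and normalized to ACTB, GAPDH and POLR2A.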

Read-out in assay [12]: UDP glucuronosyltransferase (UGT1A6), UGT1A6 (gene 54578)
In words: LTEA_HepaRG_UGT1A6: Life Technologies and Expression Analysis (LTEA) Assay for UDP glucuronosyltransferase (UGT1A6) using HepaRG (AID 2283539). The conditions noted are these: mRNA level, 48 h; actives raise or lower the signal. The essentials:
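HepaRG, 48 h post-plating switch to serum-free induction medium; chemical 48 h, 100 uM top, half-log x8, duplicate, 0.5% DMSO. Phenobarbital 1mM induction control. UGT1A6 mRNA by TaqMan qRT-PCR; gain/loss fit vs DMSO.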

Read-out in assay [13]: X-box binding protein 1 (XBP1), XBP1 (gene 7494)
Put plainly: LTEA_HepaRG_XBP1: Life Technologies and Expression Analysis (LTEA) Assay for X-box binding protein 1 (XBP1) using HepaRG (AID 2283540). Particulars: mRNA level, 48 h; actives raise or lower the signal. The essentials:
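Transcript levels of XBP1, measured by qRT-PCR and normalised to three housekeeping genes, were fitted bidirectionally relative to 0.5% DMSO controls. Human HepaRG cells received eight-point half-log dilutions from 100 uM for 48 h.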

Assay [14] can be described thus: LTEA_HepaRG_LDH_cytotoxicity: Cytotoxicity Assessment in the Life Technologies and Expression Analysis (LTEA) Assay (AID 2283563; active means hit-call score of the fitted dose curve at least 0.9, where 1 is the maximum). A digest of the protocol: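 Cells were thawed and plated for 48 h. Medium was then replaced with serum-free induction medium. Chemicals (8 half-log points, maximum 100 uM, 0.5% DMSO) were added in duplicate for 48 h, after which spent medium was assayed for LDH.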

Assay [15] in a line: ATG_XTT_Cytotoxicity: Cytotoxicity Assessment in the Attagene TRANS-FACTORIAL HepG2 Assay (AID 2283584; active means hit-call score of the fitted dose curve at least 0.9, where 1 is the maximum;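 on AC50: cells exposed to compound for 24 h before reading; active means loss of viability signal versus DMSO baseline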). The essentials:
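Cells: human HepG2, transiently transfected with MRTU reporter constructs. Exposure 24 h. Readout: XTT, cell number. Baseline/neg ctrl DMSO; loss-of-signal scored.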

The AC50 is the concentration at which the activity in the assay is half-maximal.

Inconclusive results are not listed. Calls of active or inactive are those of the source. How the source made its calls, unless noted: active means hit-call score of the fitted dose curve at least 0.9, where 1 is the maximum; inactive means score below 0.9.

Chain of Signal transducer and activator of transcription 3 (Homo sapiens) (P40763 whole entry, looked up): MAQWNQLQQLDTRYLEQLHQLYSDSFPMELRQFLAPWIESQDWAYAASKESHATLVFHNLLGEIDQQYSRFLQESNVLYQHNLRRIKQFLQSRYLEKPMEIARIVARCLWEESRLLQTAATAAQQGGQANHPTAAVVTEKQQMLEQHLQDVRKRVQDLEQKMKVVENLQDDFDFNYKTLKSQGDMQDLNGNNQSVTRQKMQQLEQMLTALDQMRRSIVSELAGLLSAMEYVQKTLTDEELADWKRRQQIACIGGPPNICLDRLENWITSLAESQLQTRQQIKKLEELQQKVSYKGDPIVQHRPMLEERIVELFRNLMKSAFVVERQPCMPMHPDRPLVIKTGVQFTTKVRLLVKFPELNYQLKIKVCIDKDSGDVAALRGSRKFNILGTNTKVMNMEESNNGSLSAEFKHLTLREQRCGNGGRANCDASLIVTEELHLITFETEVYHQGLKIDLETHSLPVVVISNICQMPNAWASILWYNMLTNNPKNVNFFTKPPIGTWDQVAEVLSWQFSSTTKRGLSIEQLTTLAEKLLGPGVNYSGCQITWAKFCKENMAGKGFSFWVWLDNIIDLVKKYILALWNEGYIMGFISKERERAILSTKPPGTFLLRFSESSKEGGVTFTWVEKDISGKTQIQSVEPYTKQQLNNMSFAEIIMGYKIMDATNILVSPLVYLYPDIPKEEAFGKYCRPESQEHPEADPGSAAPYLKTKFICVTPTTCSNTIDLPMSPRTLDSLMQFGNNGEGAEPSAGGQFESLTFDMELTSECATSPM
Chain of Nuclear factor erythroid 2-related factor 2 (Homo sapiens) (Q16236 whole entry, looked up): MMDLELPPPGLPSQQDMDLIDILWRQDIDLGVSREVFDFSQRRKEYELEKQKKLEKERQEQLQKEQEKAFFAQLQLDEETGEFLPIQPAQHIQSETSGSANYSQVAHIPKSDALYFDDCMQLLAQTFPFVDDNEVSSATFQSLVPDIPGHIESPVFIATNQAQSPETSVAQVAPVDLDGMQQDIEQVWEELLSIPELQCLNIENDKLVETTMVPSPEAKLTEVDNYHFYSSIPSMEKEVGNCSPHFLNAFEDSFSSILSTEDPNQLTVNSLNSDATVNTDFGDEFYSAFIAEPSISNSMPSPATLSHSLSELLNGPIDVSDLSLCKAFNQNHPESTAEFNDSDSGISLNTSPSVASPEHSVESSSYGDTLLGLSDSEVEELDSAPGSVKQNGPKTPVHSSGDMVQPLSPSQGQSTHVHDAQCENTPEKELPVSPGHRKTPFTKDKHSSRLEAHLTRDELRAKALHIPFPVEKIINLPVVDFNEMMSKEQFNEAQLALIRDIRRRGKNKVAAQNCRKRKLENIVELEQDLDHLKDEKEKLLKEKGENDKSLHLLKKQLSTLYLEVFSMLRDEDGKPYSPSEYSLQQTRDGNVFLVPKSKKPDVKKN

Turning to `CC(C)(C)c1ccccc1O`, the call in assay [1], in [2], in [3], in assay [4], in assay [5] and in assay [6] was inactive. Also, the result in [7], in assay [8], in assay [9], in assay [10], in [12] and in assay [13] was inactive. Also, the outcome in assay [14] and in assay [15] was inactive. Also, the concentration at half-maximal activity (AC50) in assay [11] was 4.14 µM (active).

For the molecule `c1cc[c]([Sb]([c]2ccccc2)[c]2ccccc2)cc1`, the molecule was classed as inactive in assay [15].

As to `CCCCCCCCCCCCc1cccc(S(=O)(=O)O)c1`, the call in [1], in assay [3], in assay [4], in assay [5], in assay [6] and in assay [9] was inactive. In addition, the result in assay [12], in assay [13] and in assay [14] was inactive. Further, the AC50 in [2] is 45 µM (active); in assay [7], 45 µM (active); in [8], 45 µM (active); in assay [10] it was 66.9 µM (active); in assay [11], 22.9 µM (active); in [15] it was 139 µM (active).

As to `O=S(=O)(C(Cl)(Cl)Cl)C(Cl)(Cl)Cl`, the AC50 in assay [15] was 36.7 µM (active).

For `CC(C)O.CC(C)O.OCCN(CCO)CCO.OCCN(CCO)CCO.[Ti]`, the molecule was called inactive in [1], in assay [2], in assay [3], in [4], in assay [5] and in [6]. Also, the outcome in [7], in assay [8], in assay [9], in assay [10], in assay [11] and in assay [12] was inactive. The molecule was called inactive in assay [13] and in assay [15].
